Columns and labels:
Details in all cases: concentration: 1 μM,replicates: in singlicate; n = 1
PIP5K1A = tested on: PIP5K1A
PIP5K1C = tested on: PIP5K1C
PIP5K2B = tested on: PIP5K2B
PIP5K2C = tested on: T1, PIP5K2C
T1 construct: gene PIP4K2C

PKAC-alpha = tested on: T2, PKAC-alpha
T2 construct: gene PRKACA

PKAC-beta = tested on: T3, PKAC-beta
T3 construct: gene PRKACB

PKMYT1 = tested on: PKMYT1
PKN1 = tested on: PKN1
PKN2 = tested on: PKN2
PLK1 = tested on: PLK1
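Also: KINOMEscan kinase panel screen.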

| SMILES | %Inh (PIP5K1A) [%] | %Inh (PIP5K1C) [%] | %Inh (PIP5K2B) [%] | %Inh (PIP5K2C) [%] | %Inh (PKAC-alpha) [%] | %Inh (PKAC-beta) [%] | %Inh (PKMYT1) [%] | %Inh (PKN1) [%] | %Inh (PKN2) [%] | %Inh (PLK1) [%] |
| --- | --- | --- | --- | --- | --- | --- | --- | --- | --- | --- |
| Cl.Cl.NC[C@H](CC1CCCCC1)NC(=O)c1ccc(-c2ccnc3[nH]ccc23)s1 [GSK1581428] | 47 | 41 | 75 | 25 | 99.7 | 99.9 | 0 | 52 | 99 | 2 |
| Cl.Nc1n[nH]c2cc(-c3ccccn3)ccc12 [GSK2189892] | 0 | 25 | 7 | 7 | 0 | 0 | 0 | 10 | 0 | 0 |
| Cn1ccc2ncnc(Oc3ccc(NC(=O)Nc4cccc(C(F)(F)F)c4)c(Cl)c3)c21 | 0 | 48 | 2 | 0 | 0 | 0 | 0 | 0 | 0 | 0 |
| C[C@@H](Oc1cc(-n2cnc3cc(-c4ccncc4)ccc32)sc1C(N)=O)c1ccccc1Cl [GSK479719] | 0 | 58 | 21 | 29 | 0 | 0 | 0 | 15 | 44 | – |
| Cc1n[nH]c2cc(Nc3ccnc(Nc4cccc(CN5CCOCC5)c4)n3)ccc12 [GW682569] | 57 | 70 | 33 | 71 | 0 | 0 | 0 | 46 | 0 | 0 |
| O=C(NOCC1CC1)c1cc(Br)c(F)c(F)c1Nc1ccc(I)cc1Cl | 4 | 43 | 4 | 36 | 9 | 0 | 0 | 9 | 0 | 0 |
| CS(=O)(=O)Nc1ccc(-c2ccnc3[nH]ccc23)cc1 [GSK993273] | 57 | 29 | 55 | 89 | 84 | 85 | 0 | 21 | 18 | 0 |
| CN(c1cccc(CNc2nc(Nc3ccc4c(c3)CC(=O)N4)ncc2C(F)(F)F)c1)S(C)(=O)=O | 45 | 45 | 90.9 | 46 | 0 | 0 | 5 | 77 | 19 | 0 |
| CN(c1ccccc1CNc1nc(Nc2ccc3c(c2)CC(=O)N3)ncc1C(F)(F)F)S(C)(=O)=O | 32 | 0 | 19 | 9 | 77 | 63 | 0 | 85 | 66 | 0 |
| C[C@@H](Oc1cc(-n2cnc3ccc(-c4ccncc4)cc32)sc1C(N)=O)c1ccccc1Cl [GSK483724] | 0 | 85 | 13 | 81 | 13 | 5 | 0 | 17 | 10 | – |
| Cn1cc(-c2cccc3c(N)c(C(N)=O)nnc23)cn1 | 0 | 5 | 0 | 7 | 0 | 16 | 9 | 0 | 23 | 14 |
| Cn1ccc2ncnc(Oc3ccc(NC(=O)Nc4cc(C(C)(C)C)on4)c(Cl)c3)c21 | 14 | 0 | 38 | 0 | 0 | 0 | 0 | 0 | 0 | 0 |
| CCN1CCN(CCCC(=O)Nc2n[nH]c3nc(-c4ccc(O)cc4)c(Br)cc23)CC1 [SB-731579] | 12 | 30 | 0 | 24 | 0 | 0 | 0 | 0 | 6 | 0 |
| O=C(NCC1CC1)c1ccc(-c2cc(C(=O)NC3CC3)ccc2F)cc1 [GW810445] | 54 | 0 | 0 | 22 | 7 | 0 | 0 | 0 | 0 | 6 |
| COc1cccc(CNC(=O)NC2CCN(c3ccnc(Nc4cc(OC)c(OC)c(OC)c4)n3)C2)c1 (stereo not drawn) [GSK1379765] | 52 | 68 | 14 | 90.3 | 0 | 0 | 8 | 36 | 0 | 0 |
| Nc1nccc(-c2ccc3c(N)n[nH]c3c2)n1 [GSK1034945] | 0 | 29 | 48 | 10 | 12 | 0 | 8 | 0 | 9 | 0 |
| Cc1ccc2c(-c3ccnc(Nc4ccc(C(F)(F)F)cc4)n3)cnn2n1 [GW819776] | 15 | 0 | 0 | 82 | 14 | 20 | 0 | 0 | 0 | 25 |

| SMILES | %Inh (PIP5K1A) [%] | %Inh (PIP5K1C) [%] | %Inh (PIP5K2B) [%] | %Inh (PIP5K2C) [%] | %Inh (PKAC-alpha) [%] | %Inh (PKAC-beta) [%] | %Inh (PKMYT1) [%] | %Inh (PKN1) [%] | %Inh (PKN2) [%] | %Inh (PLK1) [%] |
| --- | --- | --- | --- | --- | --- | --- | --- | --- | --- | --- |
| CN(c1ccc2c(c1)nc(NCc1ccc(F)cc1)n2C)c1ccnc(Nc2ccc(CS(C)(=O)=O)cc2)n1.Cl [GW813244] | 12 | 0 | 26 | 52 | 24 | 14 | 4 | 18 | 4 | 0 |
| COc1cc2ncn(-c3cc(OCC4CCCCC4)c(C(N)=O)s3)c2cc1OC [GSK204559] | 0 | 61 | 12 | 11 | 9 | 0 | 2 | 24 | 0 | – |
| CN1CCN(CCCNc2nccc(-c3c(-c4ccc(F)cc4)nn4cc(C(N)=O)ccc34)n2)CC1 [GW622475] | 0 | 50 | 12 | 29 | 6 | 1 | 9 | 13 | 0 | 0 |
| Cc1cccc(-c2nc(Nc3ccncc3)c3sccc3n2)n1 [GW869641] | 4 | 61 | 3 | 45 | 25 | 38 | 3 | 1 | 12 | 33 |
| Cc1ccc(CC(=O)N2CCc3cc(-c4cn(C)c5ncnc(N)c45)ccc32)cc1 [GSK2634758] | 33 | 57 | 32 | 17 | 0 | 0 | 4 | 0 | 16 | 7 |
| COc1cccc(OC)c1C(=O)Nc1cccc(-c2nn3ccccc3c2-c2ccnc(Nc3cccc(F)c3)n2)c1 [GSK361065] | 0 | 0 | 0 | 0 | 23 | 0 | 5 | 0 | 13 | 0 |
| CCn1c(-c2nonc2N)nc2cncc(CNC3CCNCC3)c21.Cl [SB-747651] | 0 | 25 | 0 | 22 | 85 | 83 | 3 | 39 | 0 | 0 |
| COc1cccc(C2=C(Nc3cccc(Cl)c3)C(=O)NC2=O)c1 [SB-341556] | 0 | 23 | 0 | 28 | 0 | 0 | 0 | 5 | 0 | 0 |
| c1ccc(Oc2ccc(Nc3ccnc4ccc(-c5ccccn5)cc34)cc2)cc1 [GW407034] | 6 | 23 | 25 | 28 | 0 | 8 | 11 | 28 | 0 | 0 |
| COc1cc2nccc(Nc3ccc(Oc4ccccc4)cc3)c2cc1OC.Cl [GI261656] | 10 | 56 | 46 | 31 | 0 | 0 | 0 | 0 | 0 | 0 |
| C[C@@H](Oc1cc(-n2cnc3cc(-c4cnn(C)c4)ccc32)sc1C(N)=O)c1ccccc1Cl [GSK580432] | 0 | 38 | 37 | 3 | 2 | 0 | 15 | 0 | 72 | – |
| NC(=O)c1ccc(-c2cc3ncnc(SCC(=O)O)c3s2)cc1 | 0 | 93 | 6 | 72 | 0 | 0 | 0 | 0 | 4 | 0 |
| NC(=O)Nc1sc(-c2ccc(F)cc2)cc1C(N)=O [GW789449] | 93.9 | 65 | 87 | 28 | 0 | 26 | 0 | 7 | 54 | 37 |
| OCCn1cc(-c2cnc3nnn(Cc4ccc5ncccc5c4)c3n2)cn1 | 1 | 3 | 0 | 0 | 0 | 0 | 0 | 0 | 0 | 0 |
| CS(=O)c1ccc(-c2coc3ccc(-c4n[nH]c(=O)o4)cc23)cc1 (stereo not drawn) | 0 | 68 | 20 | 79 | 0 | 23 | 8 | 8 | 12 | 6 |
| CCCC(=O)Nc1n[nH]c2ncccc12 [SB-601436] | 24 | 0 | 39 | 0 | 0 | 10 | 0 | 0 | 9 | 0 |
| C[C@@H]1CNc2c(sc3ccc4nc(-c5ccc(O)cc5)ccc4c23)C(=O)N1 | 3 | 18 | 78 | 13 | 4 | 5 | 2 | 0 | 16 | 0 |

— article PMC5540273 (PLoS ONE, 2017)
